# Pf growth 96h = Primary qHTS for delayed death inhibitors of the malarial parasite plastid, 96 hour incubation. hit rate 6.9% among 320,000. P. falciparum luciferase reporter growth, 96 h. Potency, µM (highest dose often 28.7 µM), inactives show top-dose activity change, negative = inhibition, hits mostly inhibitors; further: potency means the concentration at half of the fitted maximal effect; on the % scale 0 is the no-effect control and ±100 the full control effect
#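 Compounds incubated with erythrocytes infected by luciferase-expressing P. falciparum (2% hematocrit, 0.05% parasitemia final) for 96 hours, 37 C in 5% CO2. Growth inhibition scored as decreased luciferase luminescence.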
# Cycloheximide cs = Cycloheximide Counterscreen for Small Molecule Inhibitors of Shiga Toxin | max response, % | cell reporter, cycloheximide protein synthesis inhibition counterscreen | hit rate 12% among 300,000; in the data active means max response mostly above about 13%, no sharp cut-off; inactive means mostly below about 14%; further: read at 38.3 µM for the half of the compounds with a filed dose; 0% is about no effect
# Pf growth 48h = Primary qHTS for delayed death inhibitors of the malarial parasite plastid, 48 hour incubation; P. falciparum luciferase growth in erythrocytes, 48 h; Potency, µM (highest dose often 28.7 µM), for inactives: at the top dose activity change, negative = inhibition, usual class: inhibitors; hit rate 5.9% among 310,000; further: potency means the concentration at half of the fitted maximal effect; on the % scale 0 is the no-effect control and ±100 the full control effect
#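 Read-out is firefly luciferase luminescence from an integrated reporter in P. falciparum, so falling signal marks reduced parasite growth. Infected erythrocytes were at 2% hematocrit and 0.1% parasitemia (final) in Albumax-supplemented RPMI 1640.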
# Shiga inhibitor = A qHTS for Small Molecule Inhibitors of Shiga Toxin; hit rate 9.2% among 290,000; Vero cells, Shiga toxin protein synthesis inhibition reporter; AID 2315, 2010; inhibition, % at 38.7 µM; in the data active means inhibition mostly above about 28%, no sharp cut-off; inactive means mostly below about 43%; further: 0% is about no effect
# Starred values were filed as active, the others as inactive; i = inactive; ? = inconclusive; . = no result shown; [ ] = remark or other dose. A selection: hits, their analogues and other compounds. The true share with any hit is near 21%. Unless noted, the call rests on the fitted dose curve; in most records, active means well fitted inhibition curve with a large enough effect; inconclusive means small, poorly fitted or top-dose-only effect, or another doubt; inactive means no such curve, though single readings can be large or run the other way.
SMILES,Pf growth 96h,Cycloheximide cs,Pf growth 48h,Shiga inhibitor
COc1cc(CO)cc(Br)c1OCC(=O)Nc1cccc2ccccc12,?,-3,-14%[5.75 µM],-4
CCOC(=O)c1cccc(Nc2ncnc3ccc(C)cc23)c1,9.3µM*,-3,12µM*,-4
C=CCn1c(C)cc(C(=O)COC(=O)CNC(=O)c2ccccc2)c1C,133%,114*,190%,11*
O=C(O)C1SCCN1S(=O)(=O)c1ccc(N=NN2CCOCC2)cc1 (stereo not drawn),1.9µM*,0,21%,-11
COc1ccc(CCNC(=O)c2cc(-c3ccccc3OC)on2)cc1OC,.,15,?,43
Cc1cc(NC(=O)C2CCCCC2)ncc1NC(=O)c1ccccn1,0%,23,-6%,43
O=c1c2c3c(sc2nc2n1CCC2)CCCCC3,51%,20,11%,29
O=C(Cn1nnc(-c2ccc(N3CCOCC3)cc2)n1)N1CCOCC1,268%,34*,129%,34*
CCC(COC(=O)Nc1cccc(C)c1)NC(=O)OCC(C)C (stereo not drawn),7%,36*,?,87*
O=C(O)/C(=C\c1cccs1)c1ccccc1,?,-2,19%,-13
Cc1ccc(NC(=O)c2ccc(CSc3nccc(C)n3)cc2)cc1,-19%,12,-27%,18
Cc1cc2c(s1)c1cnn(Cc3ccc(C(F)(F)F)cc3F)c(=O)c1n2C,.,-6,.,-8
O=C(Oc1ccc(Nc2ncnc3ccccc23)cc1)c1cccnc1,12µM*,-3,3%,37
COc1ccccc1C(=O)OCC(=O)NC1CCCC1,10%,61*,2%,64*
CCc1c(C)sc(NC(=O)Cn2nc(C)c([N+](=O)[O-])c2C)c1C(N)=O,-25%,-2,26%,17
CC(C)n1cc(C(=O)c2cc(Br)ccc2O)cc(C#N)c1=O,2.6µM*,-5,.,-5
O=C(Cn1cccc1)Nc1ccc(F)cc1F,?,-3,7%,-1
COc1ccc(N=C2SC(CC(=O)Nc3ccccc3)C(=O)N2CCc2ccccn2)cc1 (stereo not drawn),15µM*,18,?,17
COCCCNC(=O)c1ccc(CS(=O)(=O)c2ccc(OC)cc2)o1,10µM*,0,18%,4
C(=N\Nc1nc2ccccc2[nH]1)/C1CCCCC1,?,61*,?,114*
Nc1nnc(SCC(=O)c2cccc([N+](=O)[O-])c2)s1,?,-2,0%,3
CCOC(=O)C1=C(CSc2nc(-c3ccncc3)ccc2C#N)OC(N)=C(C#N)C1c1cccnc1 (stereo not drawn),?,2,13µM*,30
Cc1ccc(OCC(=O)NCCCNC(=O)c2ccco2)cc1,-1%,-3,-8%,-10
CC(=NCC1CCCO1)c1c(O)n(C)c(=O)n(C)c1=O (stereo not drawn),15µM*,2,3%,-5
O=c1[nH]cnc2onc(-c3ccc(F)cc3)c12,?,-7,.,14
SMILES,Pf growth 96h,Cycloheximide cs,Pf growth 48h,Shiga inhibitor
CSc1nc(C)cc(Oc2ccccc2)n1,61%[5.75 µM],10,-11%,-12
CC(C)(C)OC(=O)N1CC[C@H]1COc1cnc[c]([Sn]([CH3])([CH3])[CH3])c1,.,-3,.,i
Cc1noc(C)c1S(=O)(=O)N1CCN(c2ccccc2Cl)CC1,15µM*,.,?,.
O=C(c1ccccc1)c1ccc(N2CCOCC2)c(F)c1,0%,21*,187%,131*
COC(=O)c1ccc(CN2CCCC(CNC(=O)Cc3ccc(OC)cc3)C2)cc1 (stereo not drawn),?,1,21%,-4
CCOc1ccc(C(=O)NC(=S)Nc2ccc(NC(=O)c3ccco3)cc2)cc1[N+](=O)[O-],17%,15*,18%,5
CCN(CC)C(=O)CSC(=Nc1ccccc1F)NC#N,51%,22*,85%,73*
Cc1cccc(CSc2cccc3cccnc23)c1,4.7µM*,60*,32%,152*
COc1ccccc1NS(=O)(=O)c1ccc(C)c(C(=O)N2CCCC2)c1,20%,.,-26%,.
CCCc1nc2ccc(NC(C)=O)cc2c(=O)n1Cc1ccc(Cl)cc1,36%,43*,129%,90*
O=C(NCc1cccs1)c1cc(-c2ccccc2)on1,7%,30*,95%,118*
CN(C)c1cc(-c2ccc(Cl)c(Cl)c2)oc(=O)c1Cl,63%,-4,4%,-12
O=c1[nH]c2ccccc2n1CCCN1CCN(C(c2ccccc2)c2ccccc2)CC1,12µM*,-6,12µM*,-4

# Screening results (PubChem BioAssay)
